Experimental data reported in PubChem BioAssay AID720704 (The Scripps Research Institute Molecular Screening Center, 2013).
The whole screen tested about 370,000 compounds, of which about 660 (0.18%) were called active. The sample holds actives, similar compounds and a random draw of the others, so the mix is not that of the screen. A number with no mark means an inactive call. No stated cut-off is given here; in the data, active means inhibition above about 11%; inactive means the rest.

Target: 1-phosphatidylinositol 4,5-bisphosphate phosphodiesterase beta-3 (Homo sapiens) (UniProt Q01970)
Sequence (Q01970 whole entry, looked up): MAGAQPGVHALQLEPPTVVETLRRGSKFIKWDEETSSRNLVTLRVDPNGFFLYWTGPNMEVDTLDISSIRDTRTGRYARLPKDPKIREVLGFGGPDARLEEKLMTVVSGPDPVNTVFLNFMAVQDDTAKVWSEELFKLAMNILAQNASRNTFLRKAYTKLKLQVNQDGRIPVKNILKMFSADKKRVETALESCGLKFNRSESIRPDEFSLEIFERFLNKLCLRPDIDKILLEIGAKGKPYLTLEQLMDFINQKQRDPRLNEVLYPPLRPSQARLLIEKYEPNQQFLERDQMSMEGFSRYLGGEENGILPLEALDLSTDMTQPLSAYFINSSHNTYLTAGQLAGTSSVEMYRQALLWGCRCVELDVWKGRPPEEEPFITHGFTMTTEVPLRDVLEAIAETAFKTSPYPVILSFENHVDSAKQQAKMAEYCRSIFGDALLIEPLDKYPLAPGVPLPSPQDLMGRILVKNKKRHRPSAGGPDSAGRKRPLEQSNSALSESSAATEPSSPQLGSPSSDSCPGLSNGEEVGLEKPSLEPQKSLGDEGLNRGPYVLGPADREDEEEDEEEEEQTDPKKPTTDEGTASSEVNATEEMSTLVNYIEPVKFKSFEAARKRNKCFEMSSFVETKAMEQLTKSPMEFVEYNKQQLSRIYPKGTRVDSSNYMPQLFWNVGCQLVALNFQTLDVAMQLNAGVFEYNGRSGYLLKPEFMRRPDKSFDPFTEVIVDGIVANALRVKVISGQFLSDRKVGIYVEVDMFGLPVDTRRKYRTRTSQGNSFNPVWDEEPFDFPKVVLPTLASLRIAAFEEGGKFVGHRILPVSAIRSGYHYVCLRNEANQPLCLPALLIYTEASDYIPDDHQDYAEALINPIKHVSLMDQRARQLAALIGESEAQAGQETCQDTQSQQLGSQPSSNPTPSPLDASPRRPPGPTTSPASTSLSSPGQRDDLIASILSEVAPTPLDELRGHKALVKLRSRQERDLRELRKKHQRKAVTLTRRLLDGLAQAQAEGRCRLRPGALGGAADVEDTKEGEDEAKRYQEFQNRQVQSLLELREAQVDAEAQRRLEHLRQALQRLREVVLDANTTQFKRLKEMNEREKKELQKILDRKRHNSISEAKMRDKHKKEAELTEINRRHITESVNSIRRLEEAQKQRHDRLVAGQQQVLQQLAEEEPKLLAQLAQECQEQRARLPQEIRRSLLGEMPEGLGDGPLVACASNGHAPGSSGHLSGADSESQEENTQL
Test: phospholipase C beta3 enzyme inhibition – biochemical, fluorescence, primary screen (AID 720704);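 further: 0% = median of compound wells on plate and 100% = full blocker control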
Settings: Purified PLC-beta3, fluorogenic substrate, at 12.2 µM, stronger effect = higher value

Row | SMILES | inhibition
1 | Oc1c(CN2CCCC2)cc(COCc2ccccc2)c2cccnc12 | 16.5% (active)
2 | Cc1cccc(C)c1NC(=O)C1CCCN1C(=O)OC(C)(C)C (centres undefined) | 0.37%
3 | CCCNC(=O)NC(=O)COC(=O)CC(NC(N)=O)c1ccc(Cl)cc1 (centres undefined) | 0.66%
4 | O=C(c1ccccc1Cl)N(Cc1ccccc1F)N1C(=O)CCCC1=O | -3.35%
5 | Cn1c(SCC(=O)Nc2cccc(O)c2)nnc1-c1ccc(S(=O)(=O)N2CCOCC2)cc1 | 1.37%
6 | CC(=O)O[C@@]1(C(C)=O)CCC2[C@H]3C=C(C)C4=CC(=O)CC[C@@]4(C)C3CC[C@]21C (some centres undefined) | -4.21%
7 | OCC1OC(n2cnc3c(N4CCCC4)ncnc32)C(O)C1O (centres undefined) | -4.64%
8 | NC(=O)c1nnsc1-c1ccc(-c2snnc2C(N)=O)cc1 | -6.22%
9 | O=C1NC(=O)C(CCc2ccccc2)(c2ccccc2)N1 (centres undefined) | 2.82%
10 | COc1ccc(C(N)c2csc(NC(=O)Nc3cccc(C(F)(F)F)c3)n2)cc1 (centres undefined) | 11.1% (active)
11 | CC(C)c1ccc(Nc2nnc(SCC(=O)c3nnc(-c4ccccc4)o3)s2)cc1 | -19.6%
12 | CCOc1ccc2nc(Cl)c(C3CC(c4ccccc4)=NN3C(=O)c3cccs3)cc2c1 (centres undefined) | -0.32%
13 | COCCNc1ccc(-c2n[nH]c(=O)c3ccccc23)cc1[N+](=O)[O-] | -3.71%
14 | Cc1cc(NC(=O)c2ccc(F)cc2)ccc1NC(=O)c1ccco1 | 12.6% (active)
15 | Cc1ccsc1C(=O)N[C@@H](C)c1nnc2ccccn12 | -1.93%
16 | O=S(=O)(c1ccc(F)cc1)N1CCN=C1SCc1cccc(F)c1 | -7.5%
17 | CCC(C)(C(=O)NC1CCCCC1)N(C)C(=O)c1ccc2c(c1)OCO2 (centres undefined) | 3.07%
18 | O=C(Nc1ccccc1C(F)(F)F)N1CCCC1c1cccnc1 (centres undefined) | -8.96%
19 | Cc1ccc(S(=O)(=O)N2CCC(C(=O)N[C@@H](C)C(=O)NCc3ccco3)CC2)cc1 | 0.13%
20 | COc1cccc(NC(=O)C(Sc2nc3ccccc3c(=O)n2CC(C)C)c2ccccc2)c1 (centres undefined) | 0.44%

Row | SMILES | inhibition
21 | Cc1ccc(C)c(NC(=O)c2ccc(OC(=O)c3ccco3)cc2)c1 | -2.18%
22 | O=CN1CCN(C(=O)c2ccc3c(c2)OCO3)CC1 | -2.96%
23 | CC(C)=CCN1CCN(Cc2cc3ccccc3[nH]2)CC1CCO (centres undefined) | -5.94%
24 | Cc1ccc(C(=O)N(CN2CCCC2=O)c2ccc(F)cc2)cc1 | 3.26%
25 | CCn1c(/C=C/Nc2ccccc2)[n+](CC)c2ccc(C(=O)OCC(F)(F)F)cc21 | 13.1% (active)
26 | Cc1ccc(/C=C/C(=O)O)cc1S(=O)(=O)N1CCC(Cc2ccccc2)CC1 | -3.09%
27 | CCOC(=O)C1CCN(C(=O)c2cccc(S(=O)(=O)N(CC)c3ccccc3)c2)CC1 | -9.7%
28 | Cc1ccc(C)c(N(CC(=O)NCc2ccco2)C(=O)CCC(=O)Nc2ccccn2)c1 | -1.21%
29 | Cc1cc(NC(=O)[C@H](C)NC(=O)c2ccco2)ccc1Br | -1.12%
30 | CSCCC(NC(=O)c1cc([N+](=O)[O-])cc([N+](=O)[O-])c1)c1nc2ccccc2[nH]1 (centres undefined) | -1.97%
31 | C=CCSc1nc2c(c(=O)[nH]1)C(C(C)C)C(C#N)=C(N)O2 (centres undefined) | -5.98%
32 | O=C(C[C@H]1C(=O)N(c2ccc(F)c(F)c2)C[C@@H]1Cc1ccccc1)Nc1ccccc1 | 12.1% (active)
33 | COC(=O)c1cc(NC(=O)c2nn(C)c(=O)c3ccccc23)cc(C(=O)OC)c1 | 0.09%
34 | C=CCn1c(=O)n(C)c2c(=O)n(C)c(=O)n(C)c21 | 0.17%
35 | O=C(CSc1nc2ccccc2o1)N1CCN(c2ccc(Cl)cc2)CC1 | -0.03%
36 | CCOC(=O)c1cc2ccccc2n1CC(=O)c1ccccc1 | -2.72%
37 | C=CC[C@@H](CC(=O)N[C@@H](CO)Cc1ccccc1)C(=O)NCCOC(=O)[C@@H](CC=C)CC(=O)OC(C)(C)C | 2.47%
38 | CC(=O)O[C@]1(C(C)=O)CC[C@H]2[C@@H]3C=C(C)C4=CC(=O)CC[C@]4(C)[C@H]3CC[C@@]21C | -0.43%
39 | O=c1ccc2c(-c3ccccc3S(=O)(=O)O)c3ccc(O)c(O)c3oc-2c1O | 11.7% (active)
40 | CCOc1ccc(S(=O)(=O)Nc2ccncc2)c(C)c1C | 1.51%

Row | SMILES | inhibition
41 | O=C(Nc1c(C(=O)N2CCCCC2)cnn1-c1ccccc1)c1ccco1 | 2.51%
42 | Cc1ccc(C(=O)OCC(=O)Nc2ccc(Cl)cn2)cc1S(=O)(=O)N1CCOCC1 | -6.74%
43 | COC(=O)c1ccc(COC(=O)c2cnccn2)cc1 | 4.2%
44 | Cc1cc(NC(=O)COn2nnc3ccccc32)no1 | 10.7% (active)
45 | CCOc1ccc(C(=O)NCCCN2CCCC2=O)cc1 | 2.32%
46 | CCN(CC(=O)Nc1ccc2c(c1)OCCO2)Cc1cc(=O)oc2cc(C)c(C)cc12 | -6.71%
47 | CCCCc1nc2ccccc2c(NC(=O)CN2CCN(C)CC2)c1CCC | 32% (active)
48 | CCC1CCCCN1C(=O)CSc1nc2c(c(=O)n1C)SC(C)C2 (centres undefined) | -1.75%
49 | COC(=O)NC1(C(F)(F)F)NC(=O)N(C2CCCCC2)C1=O (centres undefined) | 13.8% (active)
50 | COc1cc(OC)c(C(=O)N2CCCC2)cc1OC | -8.68%
51 | O=C(c1cc2sccc2n1Cc1ccc(F)cc1)N1CCc2ccccc21 | -17.1%
52 | O=C(C1CCCO1)N1CCN(C(=S)Nc2cccc(Cl)c2)CC1 (centres undefined) | 12.1% (active)
53 | Cc1nnc(SCc2ccc(C(=O)c3ccc(Cl)cc3)o2)n1-c1ccccc1 | 0.27%
54 | Nn1c(SCC(=O)N2c3ccccc3Sc3ccccc32)nnc1-c1n[nH]c2c1CCC2 | -2.4%
55 | CCOC(=O)N1CCN(Cc2nc(Cc3cccc(C(F)(F)F)c3)no2)CC1 | -6.49%
56 | CCOC(=O)C1=CCC2C(=O)N(Cc3ccccc3)C(=O)C12 (centres undefined) | 0.58%
57 | O=C(c1ccc2c(c1)OCO2)N1CCNc2ccccc2C1 | 12.9% (active)
58 | Cc1ccccc1N1CCN(C2CCCN(C(=O)c3cn4c(C)cccc4n3)C2)CC1 (centres undefined) | -10.2%
59 | Cc1ccc(-c2nc(CS(=O)(=O)CC(=O)NCc3ccc4c(c3)OCO4)c(C)o2)cc1 | -6.63%
